# TR SRC2 fluor cs: counter-screen for TRb-SRC2 inhibitors: fluorescence interference | TRb/SRC2 Texas Red total fluorescence interference | actives 0.29% (n = 280,000) | AID 1479 | Potency, µM (titrated, usually from 106 µM), inactives show at the top dose fluorescence change, negative = quenching; active = well fitted curve in either direction with a large enough effect; inconclusive = small, poorly fitted or top-dose-only effect
#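 Human TRb ligand-binding domain at 0.6 uM with 20 nM Texas Red SRC2 peptide in Tris buffer containing 1 uM T3 and 5% DMSO, incubated with compound 5 h at ambient temperature. Total fluorescence (555/632 nm) calculated as parallel + 2 × perpendicular.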
# Tau ThT inhib: inhibitors of human tau fibril formation, thioflavin T binding; P10636; recombinant tau K18 P301L, heparin-induced fibrillization, ThT fluorescence; Potency, µM (series often up to 57.4 µM), for the others: at the highest dose activity, negative = inhibition, most hits filed as inhibitors; actives 2.1% (n = 270,000); AID 1460; note: nearly all actives have a fitted effect of over 55% in size
# Target sequence (P10636 561-689 P618L limits assumed): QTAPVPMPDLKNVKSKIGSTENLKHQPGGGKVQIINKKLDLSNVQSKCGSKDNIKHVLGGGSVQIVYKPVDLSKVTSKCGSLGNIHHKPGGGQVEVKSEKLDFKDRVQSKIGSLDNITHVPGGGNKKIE
#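 In this qHTS, human K18 P301L tau is incubated with compound and heparin for 6 hr at 37 C, and Thioflavin T fluorescence then reports fibril load.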
# TRb SRC2 PPI: TRbeta-SRC2 interaction inhibition. P10828. TRbeta-SRC2 peptide binding, fluorescence polarization; receptor liganded with 1 µM T3. Potency, µM (titrated, usually from 106 µM), for inactives: top-dose activity change, negative = inhibition, usual class: inhibitors. actives 0.065% (n = 280,000). AID 1469;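 note: plate controls were bound peptide for no effect and peptide without receptor for full effect; nearly all actives have a fitted effect of over 50% in size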
# Target sequence (P10828 whole entry, looked up): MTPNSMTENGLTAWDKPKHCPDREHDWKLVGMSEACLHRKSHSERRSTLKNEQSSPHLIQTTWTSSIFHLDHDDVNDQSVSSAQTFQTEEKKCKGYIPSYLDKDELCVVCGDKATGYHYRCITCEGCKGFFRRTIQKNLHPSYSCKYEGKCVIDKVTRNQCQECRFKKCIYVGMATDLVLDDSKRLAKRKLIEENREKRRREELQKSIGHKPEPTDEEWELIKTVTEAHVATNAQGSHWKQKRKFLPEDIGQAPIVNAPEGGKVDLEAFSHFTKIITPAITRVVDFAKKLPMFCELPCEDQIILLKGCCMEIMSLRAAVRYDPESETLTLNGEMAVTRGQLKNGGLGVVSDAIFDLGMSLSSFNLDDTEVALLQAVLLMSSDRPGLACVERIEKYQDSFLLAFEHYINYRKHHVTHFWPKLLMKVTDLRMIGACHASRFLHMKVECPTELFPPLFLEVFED
#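 Human TRb ligand-binding domain (0.6 uM) is mixed with 20 nM Texas Red SRC2 peptide and 1 uM T3; after compound addition and 5 hr at ambient temperature, polarization is measured and normalized to unbound and bound controls.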
# Tau fluor counter: counter-screen for tau fibril formation inhibitors. tau K18 P301L (four-repeat tau fragment) Alexa594 fluorescence, heparin fibrillization. Potency, µM (titrated, usually from 57.7 µM), without a hit: at the top dose activity change, negative = decrease. actives 0.93% (n = 280,000). AID 1463; note: nearly all actives have a fitted effect of over 55% in size
#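 Human K18 P301L tau (15 uM unlabeled plus 0.24 uM Alexa 594-labeled, final) in 100 mM sodium acetate pH 7 was mixed with compound and 20 uM heparin and incubated 6 hr at 37 C.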
# Tau fibril FP: tau fibrillization inhibition (FP) | P10636 | actives 0.39% (n = 280,000) | K18 P301L tau heparin fibrillization, Alexa594 FP, 6 h | Potency, µM (top dose mostly 57.7 µM), without a hit: top-dose activity, negative = inhibition, actives largely listed as inhibitors; note: nearly all actives have a fitted effect of over 55% in size
#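 Steps: dispense K18 P301L tau (15 uM plus 0.24 uM Alexa 594 tracer, final) in pH 7 sodium acetate; add compound; add heparin (20 uM final); incubate 6 hr, 37 C; add ThT (30 uM final); after 1 hr ambient, read FP.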
# Numbers without * were called inactive; ? = inconclusive; . = no result shown; [ ] = remark or other dose. An excerpt weighted towards active compounds, which were near 3% of everything screened. Unless noted, calls come from the whole dose curve; as a rule, active = well fitted curve in the direction sought with a large enough effect; inconclusive = small, poorly fitted or top-dose-only effect, or another doubt; inactive = no such curve, though single readings can be large; an effect the other way counts as inactive or inconclusive. Unless noted, % is set by controls: 0 for no effect and ±100 for the full control effect; potency is the fitted concentration of half-maximal effect.
SMILES,TR SRC2 fluor cs,Tau ThT inhib,TRb SRC2 PPI,Tau fluor counter,Tau fibril FP
S=C(Nc1ccc2nc(-c3ccccn3)c(-c3ccccn3)nc2c1)N1CCOCC1,-7.9%,12.6µM*,?,?,?
CO[C@@H](CCO)C[C@H]1O[C@H](C(=O)OC(C)C)CC[C@@H]1C,-1.0%,4.9%,-6.2%,3.2%,?
Cc1cc(C)cc(OCc2ccc(C(=O)Nc3ccccc3F)o2)c1,-21.1%,-12.3%,1.0%,-9.5%,0.4%
CCOc1cccc(CNc2ccc(O)cc2)c1OCc1ccc(Cl)cc1,?,8.91µM*,35.5µM*,?,12.6µM*
CCOC(=O)/C(=N\Nc1ccccc1)c1csc(Nc2ccc(C)cc2)n1,-7.2%,?,-5.6%,7.08µM*[quencher],7.5%
CN(C)c1ccc(C(=O)OCC(=O)N2CCOCC2)cc1,3.4%,1.3%,3.1%,-2.8%,7.3%
COc1ccc(Nc2nc(N)nc(CSC(=S)N3CCCCC3C)n2)cc1 (stereo unspecified),-0.3%,?,-0.8%,10µM*[quencher],9.7%
CCOC(=O)c1c(C)[nH]c(N=Nc2ccc(OC)cc2)c1C,-0.3%,.,0.7%,3.16µM*[quencher],?
Cc1cc(C)cc(NC(=O)c2ccc([N+](=O)[O-])o2)c1,0.8%,-19.2%,-3.2%,-14.0%,9.6%
CCCCCc1ccc(OCCC[n+]2ccccc2)c(CCCCC)c1,-11.2%,?,70.8µM*,-14.0%,10.9%
N#Cc1c(N2CCCC2)nc(N)c2c(N)nc(N3CCCC3)cc12,-2.4%,?,?,12.6µM*[quencher],11.3%
COc1cc2c(C#N)c(N3CCCC3)nc(N)c2c(N)n1,1.3%,?,9.7%,?,10.7%
CC(=C1C(=O)c2ccccc2C1=O)N1CCC(C(N)=O)(N2CCCCC2)CC1,5.8%,31.6µM*,-2.9%,-20.0%,-8.8%
COc1ccc(C)cc1Nc1nc(N)c2cc(OC)c(OC)cc2n1,-3.5%,-5.4%,-0.5%,20µM*[quencher],?
C=CCNc1nc(-c2sc(NC(C)=O)nc2C)cs1,-2.2%,?,-2.8%,-27.4%,-7.6%
CN(C)CCCOc1c2ccccc2n(Cc2ccccc2)[n+]1[O-],-2.0%,.,1.8%,.,.
COC(=O)c1cc2oc(C)cc2n1CC(=O)Nc1ccc(OC)c(OC)c1,?,-8.1%,-10.8%,-26.3%,-3.4%
CCCCOc1ccc(C(=O)Nc2ccc(N3CCN(C(C)=O)CC3)cc2)cc1,1.1%,?,-1.4%,-22.9%,?
Cc1ccc2sc(NNC(=O)c3cc(-c4cccs4)nc4ccccc34)nc2c1C,-1.8%,?,5.4%,?,9.4%
CC(=O)c1ccc(NC(=S)NCCc2cccc(Cl)c2)cc1,-0.5%,3.3%,5.4%,?,25.1µM*
CC(C)c1ccc2c(c1)C1(NN=C(c3ccccc3)S1)C(=O)N2 (stereo unspecified),-5.8%,25.1µM*,-13.3%,?,13.7%
CCN1C(=O)/C(=C/c2ccc(N3CCCC3)cc2)NC1=S,0.5%,11.2µM*,0.4%,?,?
COC1=C(c2ccccc2)C(=O)c2ccccc2C1=O,-2.9%,?,4.2%,-21.9%,2.7%
COc1cc(/C=N/N(C)c2ccccc2)cc(Cl)c1O,-3.4%,?,3.2%,14.1µM*[quencher],?
Cc1[nH]c2ccccc2c1/C=C/c1nc2ccccc2c(=O)n1CCO,-3.2%,?,3.4%,10µM*[quencher],17.4%
SMILES,TR SRC2 fluor cs,Tau ThT inhib,TRb SRC2 PPI,Tau fluor counter,Tau fibril FP
CC/C=C/CCCCCCCCCCOC(C)=O,-0.1%[201 µM],.,-1.2%[201 µM],.,.
CCN1C(=O)/C(=C2/C=Cc3ccccc3N2C)OC1=S,-0.2%,3.16µM*,9.5%,-14.7%,-3.5%
C#CCCCO/N=C1/C[C@@H](O)[C@@H](O)[C@@H]2[C@H]3C(=O)N(c4ccc(F)cc4F)C(=O)[C@@H]3CC[C@@H]12,-2.8%[11.2 µM],-11.3%[11.5 µM],0.7%[11.2 µM],-11.4%[11.6 µM],3.3%[11.6 µM]
COc1ccc(-c2noc(-c3ccc(N4CCOCC4)c([N+](=O)[O-])c3)n2)cc1,-4.2%,1.8%,6.5%,-13.1%,-5.7%
CC(C)(Cc1c[nH]c2ccccc12)NCC(O)COc1ccccc1C#N (stereo unspecified),2.8%,.,3.0%,.,.
O=C(Nc1ccc(F)cc1F)Nc1csc2ccccc12,-1.5%,?,-5.8%,11.2µM*[quencher],6.4%
Cc1cccc(N2CCN(S(=O)(=O)c3ccc4c(c3)CC(=O)N4C)CC2)c1C,22.4µM*[quencher],-0.6%,-7.0%,5.2%,3.7%
COc1ccc(CCn2c(N)c(C(=O)NCc3ccco3)c3nc4ccccc4nc32)cc1OC,-7.6%,17.8µM*,?,?,31.6µM*
CC1(C)CC23C(=O)CCC(O)C2(C)CCC13 (stereo unspecified),-7.3%,-2.8%,-2.5%,-2.2%,4.5%
CCOC(=O)c1cnc(SC2CCc3ccccc3C2=O)nc1N (stereo unspecified),-7.1%,28.2µM*,-1.3%,?,?
O=C(OCc1ccccc1)c1cccnc1,-3.1%,.,17.3%,.,.
Cc1ccc(NC(=S)/C(=C(\[O-])c2ccc(Cl)s2)[n+]2cccc(CO)c2)cc1C,-3.0%,?,-5.9%,-25.3%,-4.8%
C=CC(C)(CCC=C(C)C)OC(C)=O (stereo unspecified),-4.5%[201 µM],.,-3.2%[201 µM],.,.
O=c1cc(-c2ccc([N+](=O)[O-])cc2)nc2cc(-c3ccc(F)cc3)[nH]n12,-0.3%,10µM*,3.6%,?,13.2%
CCOC(=O)c1[nH]c(C)c(CCC(=O)Nc2cccc(SC)c2)c1C,0.6%,-8.0%,-1.4%,-29.1%,1.2%
CCOC(=O)C1(C)/C(=N/Nc2ccc(Cl)cc2)C(=O)C(=O)N1c1ccccc1 (stereo unspecified),-0.5%,14.1µM*,-5.1%,-26.9%,?
NNc1nc2c(F)cc(F)cc2s1,-0.9%[53 µM],12.6µM*,-5.2%[53 µM],?,-4.8%
COc1ccc(NC(=O)C(NS(=O)(=O)c2ccc3c(c2)CCCC(=O)N3)C(C)C)c(OC)c1 (stereo unspecified),-1.5%,-9.6%,5.5%,-11.7%,0.9%
Cc1nc(N2CCOCC2)c2nc(-c3ccccc3)n(CCN(C)C)c2n1,-0.9%,-9.1%,-4.2%,-5.3%,5.5%
CCCC(Oc1ccc(Br)cc1)c1nc2c3cc(OC)c(OC)cc3nc(=S)n2[nH]1 (stereo unspecified),-2.7%,-6.5%,-0.1%,15.8µM*[quencher],?

# Bioassay records from PubChem.
